The values below come from PubChem BioAssay (NCI).

This is part of a sample that, as a whole, favours compounds with a hit. Of some 83,000 tested, about 20% had one in any assay.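 Cell lines were cultured in 96-well plates, exposed to a single compound concentration, and assessed for percent growth 48 hours later.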 Unmarked numbers belong to inactive results. Activity calls are given as the source filed them. Rule for the calls: active = growth percent below 10; inactive = the rest.

In the test the test system is HL-60(TB) leukemia. Briefly: NCI-60 one-dose screen, 48 h (100 = growth as untreated, 0 = no growth, -100 = all killed). Particulars: 10 µM unless noted.
Regarding `COc1cccc(Cn2cc3c(c2)-c2oncc2CC3)c1`, the growth is 1.64% (active).
As to `O=[N+]([O-])c1ccc(Oc2ccccc2Cl)c([N+](=O)[O-])c1`, the growth was -1.82% (active).
Regarding `O=C(CN1C(=O)NC(c2ccccc2)(c2ccccc2)C1=O)c1ccc(N2CCCC2)cc1`, the growth is 85.5%.
Regarding `Cn1c(=O)c2[nH]c(NN)nc2n(C)c1=O`, the growth was 91.6%.
On to `Cl.Fc1c[c-]c(-c2ccccn2)c(F)c1.[Pt].c1ccc([PH+](c2ccccc2)c2ccccc2[PH+](c2ccccc2)c2ccccc2)cc1`, for which the growth is -24.7% (active).
For `CCN1CCC(CCOC)(CN2c3ccccc3Sc3ccc(Cl)cc32)C1` (stereo not given), the growth was 58.5%.
For `CNCCCn1c2c(c3ccc(F)cc3c1=O)C(=O)c1cc(OC)cnc1-2`, the growth is -16.7% (active).
Turning to `CC(=O)N[C@H](C(=O)N[C@@H](CCCNC(=N)N)C(=O)N[C@@H](CCCCN)C(=O)N[C@@H](CCCNC(=N)N)C(=O)N[C@]1(C)CCCCCC/C=C\CCC[C@@](C)(C(=O)N[C@@H](CCCNC(=N)N)C(=O)N[C@@H](CCC(=O)O)C(=O)N[C@@H](CC(C)C)C(=O)N[C@H](C(=O)N[C@@H](CCC(=O)O)C(N)=O)C(C)C)NC(=O)[C@H](CCC(N)=O)NC(=O)[C@H](CC(C)C)NC(=O)[C@H](CC(C)C)NC(=O)[C@H](CCCNC(=N)N)NC(=O)[C@H](CCCNC(=N)N)NC(=O)[C@H](CC(C)C)NC1=O)C(C)C`, the growth is 15.9%.
With `C=CC(O)CCC` (stereo not given), the growth was 88.3%.
In the case of `N#C/C(=C/C=C/c1ccccc1)S(=O)c1ccccc1` (stereo not given), the growth was -16.5% (active).
Take `Cc1ccc2[nH]c(=O)c3c(c2c1)Oc1ncn2nc(-c4ccco4)nc2c1C3c1ccc(Cl)cc1` (stereo not given): the growth is 96.8%.
Regarding `C=C(C)[C@@H]1CC[C@]2(C)[C@H](CC[C@@H]3[C@H]4[C@H]5OC[C@@]4(CCC5(C)C)CC[C@]32C)[C@@]1(C)CCCN`, the growth was -4.66% (active).
`O=C(CNC(=O)c1cccc2ccccc12)Nc1ccccc1Cc1ccccc1`: the growth was -15.9% [5 µM] (active).
Take `Cc1ccccc1C1N=C2Oc3ccccc3C=C2C(=O)N1` (stereo not given): the growth is 2.2% (active).
Under `CC1=CC(=O)C(C(C)=Nc2ccccc2Cl)C(=O)O1` (stereo not given) stands 101%; under `COc1ccc2cc(-c3nc4ccc(C)cn4c3NCc3ccco3)c(=O)[nH]c2c1`, 67.5%; under `COc1ccc(-c2nc(Nc3cc(C)[nH]n3)c3ccccc3n2)cc1`, 41.4%.
Turning to `C=C1C(=O)O[C@H]2[C@H]1CC/C(C(=O)NCCCCCCCCNC(=O)/C1=C/CC[C@@]3(C)O[C@H]3[C@H]3OC(=O)C(=C)[C@@H]3CC1)=C\CC[C@@]1(C)O[C@@H]21`, the growth is 6.59% (active).
The result for `C=C(C)[C@@H]1CC[C@]2(CN)CC[C@]3(C)[C@H](CC[C@@H]4[C@@]5(C)CCC(=O)NC(C)(C)[C@@H]5CC[C@]43C)[C@@H]12` reads -50.5% (active); that for `CC(=O)c1cc(Br)ccc1O`, 101%; that for `O=c1ccc2c(ccc3ncccc32)o1`, 88.8%.
With `CCc1cc(Cc2cc(CC)cc(C(C)(C)C)c2O)c(O)c(C(C)(C)C)c1`, the growth was 58.1%.
As for `CCOC(=O)c1c(C)nc2c(c1N)/C(=C/c1ccc[nH]1)C(=O)N2Cc1ccc(C(F)(F)F)cc1`, the growth is 96.7%.
Under `CCC(C)(C)c1ccc(Nc2ccc(Nc3ccc(C(C)(C)CC)cc3)cc2)cc1` stands 47.5%.
The result for `NC(CSC(c1ccccc1)(c1ccccc1)c1ccc(F)cc1)C(=O)O` (stereo not given) reads -39.2% (active); that for `COC(=O)c1cc(-c2ccc(S(C)(=O)=O)cc2)[nH]c1N/N=C/c1c(Cl)cccc1Cl`, -22.3% (active); that for `CCN(CC)Cc1cc(Nc2c3ccccc3nc3cc(Cl)ccc23)ccc1O`, -37.5% (active).
In the case of `CCOC(=O)c1cc(C#N)n2ccc3ccccc3c12`, the growth is 92.1%.
As for `CCC1CCc2nc3sc(C(=O)Nc4ccccc4C)c(N)c3cc2C1` (stereo not given), the growth is 2.97% (active).
Consider `CC[C@H](C)[C@@H](C(=O)OC)n1cc(CNC(=O)[C@@H](Cc2ccccc2)NC(=O)OCc2ccccc2)nn1`, for which the growth is 104%.
For `Cc1ccc(Cc2cnc(NC(=O)c3ccc4noc(-c5ccccc5)c4c3)s2)cc1`, the growth was 97.7%.
On to `CSc1ccc2c3c(n(C[C@H](O)CO)c(=O)c2c1)-c1ccccc1C3=O`, for which the growth was -12.2% (active).
Turning to `COCCCNc1nc(NC(=O)c2cc(OC)cc(OC)c2)cc(-c2cccnc2)n1`, the growth was 90.2%.
As to `O=C1COc2ccccc2C(=O)N1CCCCNc1ccccc1`, the growth is -36.5% (active).
For the compound `COc1ccc(SC2c3ccc(O)cc3Oc3nc(N)c(C#N)c(N)c32)cc1` (stereo not given), the growth is 46.9%.
In the case of `COc1nc2c(cc1S(=O)(=O)c1ccccc1)CCc1c-2cnn1Cc1ccccc1`, the growth is 26.1%.
On to `Cc1ccc2cccc(OC(=O)Nc3cccc(C(F)(F)F)c3)c2n1`, for which the growth is 67%.
For the compound `CNCCCOc1c(Br)cc(CCNC(=O)/C(Cc2cc(Br)c(OC)c(Br)c2)=N/O)cc1Br`, the growth is -57.1% (active).
`O=C(Nc1cccc(C(F)(F)F)c1)Oc1ccc(Cl)c2cccnc12`: the growth is -10.6% (active).
`CC(C)n1nc(C#Cc2cccc3cc(-c4cccc(C(F)(F)F)c4)ncc23)c2c(N)ncnc21`: the growth is 57.1%.
